# Where “and” joins values, the source holds several entries; their conditions need not be identical. Identical values can stand only once. Records with an inconclusive call do not appear. Calls of active or inactive are those of the source. Calls come from the whole dose curve. Positions of bridges follow the written chain, without caps; N, C: chain ends. Non-standard residues stand in square brackets, D forms with d. Residues, ends and D or L forms follow the SMILES beside them. *: point of attachment. X2 = CC[C@H](C)CCCCC(=O)*; Dab = NCC[C@H](N)C(=O)O
# Assay: qHTS assay for small molecules that induce genotoxicity in human embryonic kidney cells expressing luciferase-tagged ATAD5 - cell viability (AID 651634); note: nearly all actives have a fitted effect of over 25% in size
# Settings: HEK293T ATAD5-luc cells viability, CellTiter-Fluor, 15.5 h; series mostly up to 83.3 µM; activity, negative = cytotoxicity: at the top concentration
# Procedure, shortened: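 Viability read: CellTiter-Fluor fluorescence, 30 min at 37C. Cells: HEK293T, luciferase-tagged ATAD5. Exposure: 15.5 hr, 37C, 5% CO2, compound or DMSO vehicle.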
# % is set by controls: 0 for no effect and ±100 for the full control effect; potency is the fitted concentration of half-maximal effect.
Structure (SMILES),"activity, negative = cytotoxicity",Potency
C[C@]12C=CC(=O)N[C@@H]1CC[C@@H]1[C@@H]2CC[C@]2(C)[C@@H](C(=O)Nc3cc(C(F)(F)F)ccc3C(F)(F)F)CC[C@@H]12,19.4% (inactive),
COc1ccc(C(=O)CCC(=O)O)c2ccccc12,-0.919% (inactive),
COc1ccc2cc([C@H](C)CO)ccc2c1,8.88% (inactive),
Cn1c(=O)c2c(ncn2CCOC(=O)C(C)(C)Oc2ccc(Cl)cc2)n(C)c1=O,7.47% (inactive),
CCCCCC(O)/C=C/C=O (centres undefined),3.57% (inactive),
CCC(C)[C@H]1O[C@]2(C=C[C@@H]1C)C[C@@H]1C[C@@H](C/C=C(\C)[C@@H](O[C@H]3C[C@H](OC)[C@@H](O[C@H]4C[C@H](OC)[C@H](NC(C)=O)[C@H](C)O4)[C@H](C)O3)[C@@H](C)/C=C/C=C3\CO[C@@H]4[C@H](O)C(C)=C[C@@H](C(=O)O1)[C@]34O)O2 (some centres undefined),,6.68 µM (active) and 10.6 µM (active)
CC1(C)N=C(N)N=C(N)N1c1ccc(Cl)cc1,9.38% (inactive),
CN(C)C(=O)CCSC(SCCC(=O)O)c1cccc(/C=C/c2ccc3ccc(Cl)cc3n2)c1 (centres undefined),,23.7 µM (active)
C[C@H](CCCC(C)(C)O)[C@H]1CC[C@H]2[C@@H]3CC=C4C[C@@H](O)CC[C@]4(C)[C@H]3CC[C@]12C,10.6% (inactive),
CNC(=O)c1c(I)c(C(=O)NCC(=O)Nc2c(I)c(C(=O)O)c(I)c(C(=O)NCCO)c2I)c(I)c(N(C)C(C)=O)c1I,12.9% (inactive),
C=C1CC[C@@H]2[C@](C)(CO)[C@H](O)CC[C@@]2(C)[C@@H]1C/C=C1/C(=O)OC[C@H]1O,-27.6% (inactive),
C[C@H](CSC(=O)c1ccccc1)C(=O)N1C[C@@H](Sc2ccccc2)C[C@H]1C(=O)O,-7.98% (inactive),
C=C[C@]1(C)C[C@@H](OC(=O)CSCCN(CC)CC)[C@]2(C)[C@H](C)CC[C@]3(CCC(=O)[C@H]32)[C@@H](C)[C@@H]1O,-15.9% (inactive),
O=C(O)C1=C(CSc2nnnn2CS(=O)(=O)O)CS[C@@H]2[C@H](NC(=O)[C@H](O)c3ccccc3)C(=O)N12,17.9% (inactive),
COc1cc(/C=C/C(=O)N2CCN(CC(=O)N3CCCC3)CC2)cc(OC)c1OC,10.9% (inactive),
CCOC(=O)c1c[nH]c2cc(OCC(C)C)c(OCC(C)C)cc2c1=O,9.89% (inactive),
CCCCCCCCCCCCCCCCCCCCCCO,5.43% (inactive),
CC1=C(/C=C/C(C)=C/C=C/C(C)=C/C(=O)Oc2c(C)c(C)c3c(c2C)CC[C@@](C)(CCC[C@H](C)CCC[C@H](C)CCCC(C)C)O3)C(C)(C)CCC1,12.9% (inactive),
CC(C)CCCC(C)NC(C)C (centres undefined),15.8% (inactive),
O=C(O)CCC/C=C\C[C@@H]1[C@@H](/C=C/[C@@H](O)COc2cccc(C(F)(F)F)c2)[C@H](O)C[C@@H]1O,12.7% (inactive),

Structure (SMILES),"activity, negative = cytotoxicity",Potency
O=C(O)COc1ccc(CCNS(=O)(=O)c2ccccc2)s1,12.2% (inactive),
CO[C@H]1C[C@@H]2CC[C@@H](C)[C@@](O)(O2)C(=O)C(=O)N2CCCC[C@H]2C(=O)O[C@H]([C@H](C)C[C@@H]2CC[C@@H](OC(=O)C(C)(CO)CO)[C@H](OC)C2)CC(=O)[C@H](C)/C=C(\C)[C@@H](O)[C@@H](OC)C(=O)[C@H](C)C[C@H](C)/C=C/C=C/C=C/1C,10.9% (inactive),
CC[C@H](C)CCCCC(=O)N[C@@H](CCN)C(=O)N[C@H](C(=O)N[C@@H](CCN)C(=O)N[C@H]1CCNC(=O)[C@@H]([C@H](C)O)NC(=O)[C@H](CCN)NC(=O)[C@H](CCN)NC(=O)[C@H](CC(C)C)NC(=O)[C@@H](CC(C)C)NC(=O)[C@H](CCN)NC1=O)[C@@H](C)O (X2-[Dab]T[Dab][Dab][Dab][dL]L[Dab][Dab][dT]; lactam 4-C),6.39% [at 39.1 µM] (inactive),
C#C[C@]1(O)CC[C@H]2[C@@H]3CCC4=CC(=O)CC[C@@H]4[C@H]3C(=C)C[C@@]21CC,8.94% (inactive),
C=C1CC[C@H](O)CC1=C/C=C1\CCC[C@]2(C)[C@@H]([C@H](C)CCCC(C)(C)O)CC[C@@H]12,,13.3 µM (active)
CC(=O)Nc1c(I)c(C(=O)O)c(I)c(N(C)C(C)=O)c1I,11.9% (inactive),
CC1(C)S[C@@H]2[C@H](NC(=O)[C@H](N)c3ccccc3)C(=O)N2[C@H]1C(=O)OCOC(=O)[C@@H]1N2C(=O)C[C@H]2S(=O)(=O)C1(C)C,10.9% (inactive),
CNC(C)CCC=C(C)C (centres undefined),20.3% (inactive),
Cc1c(Cl)cccc1Nc1ncccc1C(=O)O,3.56% (inactive),
CN(CCO)CC(O)Cn1cnc2c1c(=O)n(C)c(=O)n2C (centres undefined) (tested in a mixture with another compound),20.8% (inactive),
CC[C@H](C)CCCCC(=O)N[C@@H](CCN)C(=O)N[C@H](C(=O)N[C@@H](CCN)C(=O)N[C@H]1CCNC(=O)[C@H]([C@@H](C)O)NC(=O)[C@H](CCN)NC(=O)[C@H](CCN)NC(=O)[C@H](CC(C)C)NC(=O)[C@@H](CC(C)C)NC(=O)[C@H](CCN)NC1=O)[C@@H](C)O (X2-[Dab]T[Dab][Dab][Dab][dL]L[Dab][Dab]T; lactam 4-C),6.93% (inactive),
CCCCCCCCCCCC(=O)OC[C@@H](O)C1OC[C@H](O)[C@H]1O (some centres undefined),7.43% (inactive),
CCOc1ccc(N=Nc2ccc(N)cc2N)cc1,,2.37 µM (active)
FCOC(C(F)(F)F)C(F)(F)F,11.7% (inactive),
CCNC(=O)[C@@H]1CCCN1C(=O)[C@H](CCCN=C(N)N)NC(=O)[C@H](CC(C)C)NC(=O)[C@@H](Cc1c[nH]c2ccccc12)NC(=O)[C@H](Cc1ccc(O)cc1)NC(=O)[C@H](CO)NC(=O)[C@H](Cc1c[nH]c2ccccc12)NC(=O)[C@H](Cc1cnc[nH]1)NC(=O)[C@@H]1CCC(=O)N1,,8.41 µM (active)
C[N@+]12CCCC[C@@H]1CCC(=C(c1cccs1)c1cccs1)C2,17.5% (inactive),
O=C(OC[C@H]1O[C@](O)(COC(=O)c2cccnc2)[C@@H](OC(=O)c2cccnc2)[C@@H]1OC(=O)c1cccnc1)c1cccnc1,6.39% (inactive),
COC(=O)CCC[N+](C)(C)C,10.1% (inactive),
CCCCCCCCCCCCCCCC(=O)OCC(COC(=O)CCCCCCCCCCCCCCC)OC(=O)CCCCCCCCCCCCCCC,11.3% (inactive),

# Source: PubChem BioAssay (Tox21)
